From PubChem BioAssay (EPA / NIEHS)
Activity calls are given as the source filed them. Rule for the calls: active = hit-call score of the fitted dose curve at least 0.9, where 1 is the maximum; inactive = score below 0.9.

These molecules were tested on Tissue plasminogen activator (tPA), PLAT (gene 5327) (assay: BSK_BE3C_tPA: BioMAP Diversity Plus: BE3C Assay for Tissue plasminogen activator (tPA) Biomarker Activity (AID 2283041;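 for outcome: tPA level quantified by ELISA one day after compound addition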)). Conditions: primary human bronchial epithelial cells; actives raise or lower the signal.
Experimental: BSK_BE3C is a cell-based, multiplexed-readout assay that uses bronchial epithelial cell, a human lung primary cell, with measurements taken at 24 hours after chemical dosing in a 96-well plate.BSK_BE3C_tPA is an assay component measured in the BSK_BE3C assay. It measures tPA antibody related to regulation of gene expression using ELISA technology.Data from the assay component BSK_BE3C_tPA was analyzed into 1 assay endpoint. This assay endpoint, BSK_BE3C_tPA, was analyzed with bidirectional fitting relative to DMSO as the negative control and baseline of activity. Using a type of binding reporter, gain or loss-of-signal activity can be used to understand changes in the signaling as they relate to the gene PLAT. Furthermore, this assay endpoint can be referred to as a primary readout, because this assay has produced multiple assay endpoints where this one serves a signaling function. To generalize the intended target to other relatable targets, this assay endpoint is annotated to the protease intended target family, where the subfamily is serine protease.
The levels of cell surface (or secreted, indicated by the prefix "s") biomarker endpoints were measured by ELISA. Overt cytotoxicity to cells in confluent adherent cultures (all systems other than the BT system) was assessed by measuring total protein levels using sulforhodamine B (SRB) staining in parallel cultures at the time of biomarker measurements, indicated as SRB endpoints. For proliferation assays for adherent cell types, individual cell types are cultured at sub-confluence and relative cell numbers quantified by SRB staining at time points optimized for each system (48 h: 3C and CASM3C systems; 72 h: BT and HDF3CGF systems; 96 h: SAg system). SRB was performed by staining cells with 0.1% SRB after fixation with 10% TCA and reading wells at 560 nm.Viability and proliferation of PBMC (T cells) was quantified by Alamar Blue reduction for the SAg and BT systems. For PBMC viability (referred to as PBMC Cytotoxicity within the assay endpoint names), cells were plated (75,000/well in a 96-well plate) and then chemical samples added for 1 h before addition of activators, SEB and TSST-1 (20 ng/mL final concentration each). Cells were incubated for 90 h. Then, Alamar Blue (20 uL/well) (Invitrogen, Cat DAL1100) was added for 6 h, and the plates were read with a fluorescence microplate reader at 546/580 nm (excitation/emission). For PBMC proliferation, cells were plated and activated as above but incubated for only 16 h prior to addition of Alamar Blue. Plates were read after 6 h.

**Q.** With `C[C@](N)(Cc1ccc(O)c(O)c1)C(=O)O` as the molecule, how does the outcome read?
**A.** inactive

**Q.** `C=CC(=C)CCC=C(C)C` was tested. Which outcome did it give?
**A.** inactive

**Q.** Which outcome does the source give for `CC(=O)c1ccc2c(c1)[C@H](NC(=O)c1ccc(F)cc1)[C@@H](O)C(C)(C)O2` here?
**A.** inactive

**Q.** With `CC(C)CC(C)(O)C#CC(C)(O)CC(C)C` (stereo not given) as the molecule, how does the outcome read?
**A.** inactive

**Q.** With `CC(C)CCCCCCOC(=O)c1ccc(C(=O)OCCCCCCC(C)C)c(C(=O)OCCCCCCC(C)C)c1` as the molecule, how does the outcome read?
**A.** inactive

**Q.** Which outcome does the source give for `Oc1ccc2c(c1)-c1ccccc1C2` here?
**A.** inactive

**Q.** Which outcome does the source give for `O=C(NS(=O)(=O)/C=C/c1ccccc1)c1ccc(F)cc1Cl` here?
**A.** inactive

**Q.** Which outcome does the source give for `O=C1OC(=O)C2C3C=CC(C3)C12` (stereo not given) here?
**A.** inactive

**Q.** Which outcome does the source give for `CC1(C)C(=O)N(Br)C(=O)N1Br` here?
**A.** inactive

**Q.** Which outcome does the source give for `Nc1ccc(Nc2ccccc2)cc1` here?
**A.** inactive

**Q.** For `CCOC(=O)COc1ccc2c(c1)CC(NCC(O)c1cccc(Cl)c1)CC2` (stereo not given), which outcome is on record?
**A.** inactive

**Q.** With `CCOC(=O)c1ccc(C2CCC(NC[C@H](O)COc3ccc(O)c(NS(C)(=O)=O)c3)CC2)cc1` (stereo not given in full) as the molecule, how does the outcome read?
**A.** inactive

**Q.** With `O=C1CCC(N2C(=O)c3ccccc3C2=O)C(=O)N1` (stereo not given) as the molecule, how does the outcome read?
**A.** inactive

**Q.** With `O=C(O)CCN(C1(C(=O)NO)CCCC1)S(=O)(=O)c1ccc(Oc2ccc(F)cc2)cc1` as the molecule, how does the outcome read?
**A.** inactive

**Q.** Which outcome does the source give for `CCCCCCCCCCCCCCCO` here?
**A.** inactive

**Q.** With `NC(=O)NO` as the molecule, how does the outcome read?
**A.** inactive

**Q.** How did the outcome turn out when `O=C(O)c1cccc(Oc2ccccc2)c1` was run?
**A.** inactive

**Q.** `CCCC(=O)OCC` was tested. Which outcome did it give?
**A.** inactive

**Q.** With `CC(O)CN(CCN(CC(C)O)CC(C)O)CC(C)O` (stereo not given) as the molecule, how does the outcome read?
**A.** inactive

**Q.** Which outcome does the source give for `COC(=O)CC(=O)OC` here?
**A.** inactive

**Q.** How did the AC50 turn out when `CCCCCCc1ccc(O)cc1O` was run?
**A.** 13.2 µM (active)

**Q.** How did the outcome turn out when `CC1=CC(=O)CC(C)(C)C1` was run?
**A.** inactive

**Q.** Which AC50 does the source give for `O=C(CCCCCCCCc1cccnc1)N1CCC(C=C(c2ccccc2)c2ccccc2)CC1` here?
**A.** 19.5 µM (active)

**Q.** `CCCCC(CC)COC(=O)c1ccc(C(=O)OCC(CC)CCCC)cc1` (stereo not given) was tested. Which outcome did it give?
**A.** inactive

**Q.** With `CC[C@H]1CC[C@H](NCc2cc3c(cc2OC)[C@H]2C[C@H]2C(=O)N3C)[C@H](c2ccccc2)N1` as the molecule, how does the outcome read?
**A.** inactive

**Q.** For `CC/C(=C\C(=N/O)C(N)=O)C(C)[N+](=O)[O-]` (stereo not given), which outcome is on record?
**A.** inactive

**Q.** How did the outcome turn out when `CCNc1ccccc1` was run?
**A.** inactive

**Q.** With `O=C(O)c1cccc(N(Cc2cccnc2)c2ccc(OC(F)F)c(OC(F)F)c2)c1` as the molecule, how does the outcome read?
**A.** inactive

**Q.** `CC(C)CCO` was tested. Which outcome did it give?
**A.** inactive

**Q.** For `Cc1[nH]cnc1C[C@H]1CCc2c(C)c3ccccc3n2C1=O`, which outcome is on record?
**A.** inactive

**Q.** For `CCc1cc(SCc2sc(-c3ccc(C(F)(F)F)cc3)nc2CN2CCN(c3ccc(OC)cc3)CC2)ccc1OCC(=O)O`, which AC50 is on record?
**A.** 5.23 µM (active)

**Q.** Which outcome does the source give for `C1=CCCC=CCCC=CCC1` here?
**A.** inactive

**Q.** How did the outcome turn out when `O=c1[nH]c2ccc(S(=O)CCN3CCC(Cc4ccc(F)cc4)CC3)cc2o1` (stereo not given) was run?
**A.** inactive

**Q.** Which outcome does the source give for `CNCc1ccc(NC(=O)c2c[nH]c3c2C(=O)CCC3)cc1` here?
**A.** inactive

**Q.** How did the AC50 turn out when `O=C(OC[C@H]1O[C@@H](OC(=O)c2cc(O)c(O)c(OC(=O)c3cc(O)c(O)c(O)c3)c2)[C@H](OC(=O)c2cc(O)c(O)c(OC(=O)c3cc(O)c(O)c(O)c3)c2)[C@@H](OC(=O)c2cc(O)c(O)c(OC(=O)c3cc(O)c(O)c(O)c3)c2)[C@@H]1OC(=O)c1cc(O)c(O)c(OC(=O)c2cc(O)c(O)c(O)c2)c1)c1cc(O)c(O)c(OC(=O)c2cc(O)c(O)c(O)c2)c1` was run?
**A.** 1.45 µM (active)

**Q.** For `CCCN(C1CCN(C(=O)C2CCNCC2)CC1)[C@@H]1CCc2ccc(OC)cc2C1`, which outcome is on record?
**A.** inactive

**Q.** Which outcome does the source give for `COC(=O)c1ccccc1O` here?
**A.** inactive

**Q.** For `CCCCC(CC)COC(=O)CCCCCCCCC(=O)OCC(CC)CCCC` (stereo not given), which outcome is on record?
**A.** inactive

**Q.** For `C=CCCCCCCCCC(=O)O`, which outcome is on record?
**A.** inactive

**Q.** `CC[C@H](C)C(=O)O[C@H]1C[C@@H](C)C=C2C=C[C@H](C)[C@H](CC[C@@H]3C[C@@H](O)CC(=O)O3)[C@H]21` was tested. Which AC50 did it give?
**A.** 25.6 µM (active)
